# N370S GC mod = N370S glucocerebrosidase modulation, Gaucher chaperone candidate. P04062. N370S GC spleen homogenate, 4MU-glucoside fluorescence. Potency, µM (top dose mostly 59.4 µM), inactives show at the highest dose activity change, negative = inhibition, actives largely listed as inhibitors. 0.092% of 330,000 active;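 further: potency means the concentration at half of the fitted maximal effect; 0% = full enzyme activity and -100% = no enzyme basal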
# aGlu spleen mod = inhibits or activates alpha-glucosidase in human spleen homogenate; P10253; human spleen homogenate, 4-MU-alpha-glucoside fluorescence; Potency, µM (doses to about 79.9 µM), inactives show at the top dose activity change, negative = inhibition, hits mostly inhibitors; 0.006% of 240,000 active;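 further: potency means the concentration at half of the fitted maximal effect; 0% = enzyme with vehicle and -100% = no enzyme basal signal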
#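 Human spleen homogenate (1 ug) incubated with compounds and 1 mM 4-methylumbelliferyl-alpha-D-glucopyranoside in pH 5.0 citrate/phosphate buffer, 37 C, 40 min. Stopped at pH 10; 4-MU fluorescence (Ex 365/Em 440 nm); AC50 by Hill fit.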
# GAA inhib = blocks human lysosomal alpha-glucosidase. purified human GAA, 4-MU-alpha-glucoside fluorescence. Potency, µM (titrated, usually from 76.9 µM), inactives show at the highest dose activity change, negative = inhibition, hits mostly inhibitors. 0.005% of 200,000 active. AID 1466;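 further: potency means the concentration at half of the fitted maximal effect; plate controls were uninhibited enzyme wells for no effect and no-enzyme background for full effect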
#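 Activity normalized between no-enzyme (basal) and enzyme-only wells. Conditions: 4 nM human enzyme, 400 uM fluorogenic substrate, citrate/phosphate pH 5.0 with Tween-20, 20 min room temperature, compounds up to 77 uM.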
# GLA inh pH 4.5 = alpha-galactosidase A (human) inhibition, pH 4.5; purified enzyme, 4-MU-alpha-Gal fluorescence, pH 4.5; 230,000 tested, under 10 active; activity change, negative = inhibition, % at 105 µM;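 further: 0% = full activity with enzyme and -100% = basal without enzyme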
# Target sequence (P06280 whole entry, looked up): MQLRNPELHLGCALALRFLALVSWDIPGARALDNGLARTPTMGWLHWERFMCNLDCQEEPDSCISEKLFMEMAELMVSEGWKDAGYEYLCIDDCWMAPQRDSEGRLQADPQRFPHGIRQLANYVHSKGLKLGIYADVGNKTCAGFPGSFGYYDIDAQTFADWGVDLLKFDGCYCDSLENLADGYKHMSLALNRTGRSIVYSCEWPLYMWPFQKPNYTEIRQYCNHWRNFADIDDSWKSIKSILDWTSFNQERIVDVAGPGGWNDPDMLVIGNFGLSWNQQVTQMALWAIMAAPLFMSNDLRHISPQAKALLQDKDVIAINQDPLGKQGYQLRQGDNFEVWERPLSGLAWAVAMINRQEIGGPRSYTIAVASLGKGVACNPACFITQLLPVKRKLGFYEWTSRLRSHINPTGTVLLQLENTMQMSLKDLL
# GAA glycogen = alters human alpha-glucosidase cleavage of glycogen | P10253 | recombinant GAA, glycogen substrate, Amplex Red glucose oxidase fluorescence | Potency, µM (series often up to 76.4 µM), for inactives: top-dose activity change, negative = inhibition, usual class: inhibitors | 0.38% of 300,000 active;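 further: potency means the concentration at half of the fitted maximal effect; 0% = full enzyme reaction and -100% = no-enzyme basal signal; the screen sought inhibitors and activators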
#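 Recombinant human enzyme (4 nM); glycogen substrate; 37 C, 40 min, pH 5.0. Readout: coupled glucose oxidase/Amplex Red fluorescence.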
# aGal spleen mod = inhibits or activates alpha-galactosidase in human spleen homogenate; Potency, µM (highest dose often 80 µM), without a hit: top-dose activity change, negative = inhibition, most hits filed as inhibitors; AID 2107; 0.008% of 240,000 active; P06280; human spleen homogenate, 4MU-alpha-Gal fluorescence, 40 min;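 further: potency means the concentration at half of the fitted maximal effect; 0% = enzyme with vehicle and -100% = no enzyme basal signal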
#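 Human spleen homogenate (1 ug) was the enzyme source, with 4-methylumbelliferyl-alpha-D-galactopyranoside (1 mM final) in pH 5.0 citrate buffer with 0.01% Tween-20. Compounds were titrated; after 40 min at 37C, NaOH/glycine stop, 4-MU fluorescence read; AC50 from Hill fits.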
# * marks the source's active call; other numbers are inactive results; ? = inconclusive; . = no result given; [ ] = dose if it differs, or a comment. An excerpt weighted towards active compounds, which were near 0.43% of everything screened. The call rests on the fitted dose curve; in most records, active means well fitted curve in the direction sought with a large enough effect; inconclusive means small, poorly fitted or top-dose-only effect, or another doubt; inactive means no such curve, though single readings can be large; an effect the other way counts as inactive or inconclusive.
SMILES,N370S GC mod,aGlu spleen mod,GAA inhib,GLA inh pH 4.5,GAA glycogen,aGal spleen mod
CCn1ccnc1CN(C)Cc1cn(-c2ccccc2)nc1-c1ccc(OC)cc1F,10%,1%,-1%,0,4%,9%
CSc1cccc(NC(=O)CN2C(=O)COc3ccc(Cl)cc32)c1,.,.,.,.,-11%[76.3 µM],.
COc1ccc2c(c1OC)C(=O)OC2CC(=O)c1ccc(O)c(O)c1 (centres undefined),-15%,-6%,-5%,-11,14µM*,2%
O=C(NNc1nc2c(F)cc(F)cc2s1)C1=COCCO1,-2%,13%,1%,-7,4.4µM*,6%
Oc1ccc(/C=N/N2CCCCC2)c(O)c1,-19%,.,.,.,11µM*,.
CCOc1ccc(N(CC(=O)Nc2ccc(C)c(C)c2)S(=O)(=O)c2c(C)[nH]c(=O)[nH]c2=O)cc1,7.1µM*,2%,.,-9,-11%,1%
OCC1CCCN(C(=S)Nc2ccc(OC(F)F)cc2)C1 (centres undefined),-3%,-7%,3%,-1,12%,2%
CC(=O)c1ccc2c(c1)Nc1ccccc1S2,3%,-5%,-2%,-3,31µM*,-10%
C1CCc2nnc(-c3nnc4n3CCCCC4)n2CC1,-2%,-14%,-1%,0,4%,-5%
Cc1ccc(N2C(=O)C3Sc4[nH]c(=O)sc4C(c4ccccc4)C3C2=O)cc1 (centres undefined),11%,1%,4%,5,31µM*,1%
O=C(/C=N/O)NCCCCNC(=O)/C=N/O,9%[12.8 µM],5%[17.4 µM],.,.,.,-11%[17.5 µM]
Oc1ccc(N2CCN(C(=S)NCCc3ccccc3)CC2)cc1,-16%,-3%,8%,6,25µM*,3%
COC(=O)c1cc2oc3ccccc3c2n1CC(=O)Nc1ccc(F)c(Cl)c1,.,.,.,.,13%[76.3 µM],.
COc1ccc(CNc2nc(-c3ccccc3)nc3ccccc23)cc1OC,14µM*,.,.,.,2%,.
CC(C)C=O,-15%,3%,.,.,.,-4%
Cc1ccc2nc(NCCN)c3ncc(C)n3c2c1,-4%,-2%,.,.,.,3%
CC(=O)Nc1nc(C)c(-c2csc(Nc3ccc(O)cc3)n2)s1,?,2%,0%,0,25µM*,1%
O=C(O)c1ccccc1C(=O)NNc1ccc(F)cc1,2%,2%,-9%,8,28µM*,11%
Clc1ccccc1-c1nc(NCc2cccnc2)c2ccccc2n1,16µM*,3%,.,.,.,9%
Cc1ccc(-n2cc(CN(C)Cc3nccn3C)c(-c3ccc(F)cc3)n2)cc1,?,2%,?,-9,-18%,-12%
COc1ccc(-c2nc3cc(C)ccn3c2NCc2ccc3c(c2)OCO3)cc1,5%,-4%,?,3,?,0%
COC(=O)c1cc(Oc2ccc(C(=O)OC)cc2N)cc(C(=O)OC)c1,3%,-3%,4%,0,-8%,-2%
O=C1Nc2ccccc2N(O)N1c1ccc(Cl)cc1,-9%,-2%,13%,3,5%,-4%
O=C1c2cccc3cccc(c23)C(=O)N1CC1CCN(CC(O)COc2ccc3ccccc3c2)CC1 (centres undefined),-2%,-16%,-1%,5,25µM*,-8%
Cc1cc(Nc2cccc(C(F)(F)F)c2)nc2ccc(NC(=O)c3cccnc3)cc12,.,.,.,.,-13%[76.3 µM],.
SMILES,N370S GC mod,aGlu spleen mod,GAA inhib,GLA inh pH 4.5,GAA glycogen,aGal spleen mod
Oc1ccc(-c2nc3ccccn3c2Nc2ccc3c(c2)OCCO3)cc1,.,.,.,.,13µM*,.
CCOC(=O)c1c(/N=C/c2ccccc2O)sc2c1CCC2,1%,0%,4%,0,18µM*,4%
Cc1ccn2c(Nc3ccc4c(c3)OCO4)c(-c3ccc(O)cc3)nc2c1,16µM*,-1%,.,-1,11µM*,3%
CC(=O)N1CCN(c2ccc(NCc3ccccc3)cc2)CC1,-21%,-10%,-3%,-8,14µM*,-2%
COCCNc1c(-c2ccc(O)cc2)nc2ccc(Cl)cn12,?,-13%,1%,-1,10µM*,2%
CCOc1ccc(NC(=S)N(CCCN2CCOCC2)Cc2cn(C)c3ccccc23)cc1,5%,-1%,-4%,-4,-16%,-7%
CN(C)S(=O)(=O)c1cc(NC(=O)CN2CCN(c3ccc(O)cc3)CC2)ccc1Cl,-7%,.,-18%,5,7.1µM*,-9%
O=C(Nc1ccc(Br)cc1F)c1cc2nc(-c3ccco3)cc(C(F)(F)Cl)n2n1,.,.,.,.,-3%[76.3 µM],.
O=c1cc(CSc2ccc(Cl)cc2)[nH]c2[nH]n(-c3ccccc3)c(=O)c12,-3%,-14%,.,-8,?,0%
Cc1ccc(S(=O)(=O)Nc2nc(C)c(NC(=O)OCCCl)s2)cc1,4%,-6%,-4%,4,22µM*,-7%
Cc1ccc(-c2nc(Nc3cccc(O)c3)c3ccccc3n2)cc1,?,.,.,.,-1%,.
Cc1ccccc1OC1=NS(=O)(=O)c2ccccc21,0%,-3%,?,1,-6%,-13%
O=C(CN1CCOc2ccccc21)NCc1ccco1,9%,5%,7%[15.4 µM],2,1%,12%
C=CCn1c(SCC(=O)c2ccc(O)c(O)c2)nnc1-c1ccccc1OC,-7%,0%,-3%,-9,18µM*,-8%
CC(=O)N1CCN(c2ccc(NCc3cccs3)cc2)CC1,?,0%,-9%,4,40µM*,6%
O=S1(=O)N=C(Oc2cccc3ccccc23)c2ccccc21,-5%,4%,-1%,-3,25µM*,-1%
CC1CC=CC2C1C(=O)N(Cc1ccccc1)C2c1ccc(-c2ccc(N(C)C)cc2)cc1F (centres undefined),-6%,-4%,.,.,.,1%
CCOC(=O)C1CCCN(c2nc3ccccc3nc2C(C#N)C(=O)OCC)C1 (centres undefined),8%,-3%,0%,1,-2%,-8%
O=c1nc(/C=C/c2ccc(O)c(O)c2)oc2ccccc12,-25%,-17%,.,-18,7.1µM*,-1%
CO[C@H]1COC(=O)[C@H]2CCCN2C(=O)[C@@H](C)COC(=O)C/C=C\[C@@H]1C,13%[12.8 µM],4%[17.4 µM],.,.,.,0%[17.5 µM]
OC(CNc1nc(-c2cccnc2)nc2ccccc12)c1ccccc1 (centres undefined),10µM*,.,.,.,.,.
COc1ccc(NC(=S)N(CCCN2CCOCC2)Cc2cn(C)c3ccccc23)cc1,0%,-12%,-4%,8,-24%,7%
Cc1ccc(S(=O)(=O)Oc2ccc(N=Nc3ccc(-c4ccc(N=Nc5c(O)ccc6cc(S(=O)(=O)O)cc(S(=O)(=O)O)c56)c(C)c4)cc3C)cc2)cc1,6%,-10%,.,.,.,9%

# Screening data (PubChem BioAssay)
